# Among all 420,000 compounds or so, about 64,000 (15%) were called active. About 27% were inconclusive and are not listed. The list is a sample of the results. Values without a mark were called inactive. Calls come from the whole dose curve; as a rule, active = well fitted inhibition curve with a large enough effect; inconclusive = small, poorly fitted or top-dose-only effect; inactive = flat fitted curve, though single readings scatter.
# Experiment: qHTS for Inhibitors of human tyrosyl-DNA phosphodiesterase 1 (TDP1): qHTS in cells in absence of CPT; note: nearly all actives have a fitted effect of over 55% in size
# Settings: DT40 Tdp1-/- hTDP1 cells, no CPT, ATP luminescence, 48 h; activity change, negative = growth inhibition: at 46.2 µM (top of the series)
# Procedure, shortened: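 Luminescent ATP content (CellTiter-Glo) served as the growth readout. Knockout chicken DT40 cells expressing human TDP1 were exposed to compounds without camptothecin for a minimum 48 hr at 37 °C.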
# % is set by controls: 0 for no effect and ±100 for the full control effect; potency is the fitted concentration of half-maximal effect.
Compound,"activity change, negative = growth inhibition [%]",Potency
Cn1c(SCC(=O)N2CCCc3ccccc32)nc2ccccc2c1=O,,9.2 µM (active)
CS(=O)(=O)N1CCN(C(=O)CSc2ccccc2)CC1,-5.6,
Cc1c(Nc2nc3ccccc3nc2NS(=O)(=O)c2cccs2)c(=O)n(-c2ccccc2)n1C,-8.76,
COc1ccc(-c2cc(C(F)(F)F)n3nc(C(=O)N4CCOCC4)c(Cl)c3n2)cc1,,29.1 µM (active)
CC(C)NC(=O)C(=O)NCCCOC(C)C,-0.626,
COc1ccccc1C(c1nnnn1CC1CCCO1)N1CCN(c2ccccc2)CC1 (configuration not stated),-0.572,
COc1cc(OC)c(C(=S)N2CCCC2)cc1OC,-1.59,
COc1ccc(-n2cnc3cc(C(=O)NC4CCCC4)ccc32)cc1,-25.9,
CCOC(=O)c1c(NC(=O)C2(C)Cc3ccccc3C(=O)O2)sc2c1CCCC2 (configuration not stated),,16.4 µM (active)
O=C(COc1cccc(Cl)c1)NCc1ccccc1,-10.2,
O=C(CCc1ccc(S(=O)(=O)NC2CCCCC2)cc1)NCc1ccccc1,-22.2,
CCCn1nnnc1NCc1ccc(OC)cc1,2.5,
O=C(COC(=O)c1ccc(F)cc1)Nc1nc2ccc([N+](=O)[O-])cc2s1,-18.2,
O=C(CCN1C(=O)C2C3CCC(C3)C2C1=O)Nc1ccc(Cl)cc1Cl (configuration not stated),-25.1,
Cc1cccc(C(=O)NNC(=O)c2cccc([N+](=O)[O-])c2)c1,5.26,
CCc1ccc(NC(=O)Cn2ncn3c(cc4ccccc43)c2=O)cc1,-18.2,

Compound,"activity change, negative = growth inhibition [%]",Potency
Cc1cc2c(C)nc(N/N=C/c3ccccc3)nc2o1,-27.5,
O=C(O)c1ccc(NC(=O)c2cccs2)cc1,,inactive
CN(C(=O)CSc1nc(C2CC2)nc2ccccc12)c1nc(-c2ccccc2)cs1,,20.6 µM (active)
Cc1ccc(S(=O)(=O)C2C(=O)NC3(C)CC2c2ccccc2O3)cc1 (configuration not stated),-3.39,
Cc1ccc(CNC(=O)CCS(=O)(=O)c2ccc3c(c2)CC(C)N3C(=O)C2CC2)o1 (configuration not stated),,25.9 µM (active)
O=C(CCSc1ccccc1)NCCSc1ccccn1,-28.3,
CCCc1ccc(OCCNC(=O)c2ccco2)cc1,-25.9,
O=C(CNC(=O)N1CC(=O)Nc2ccccc21)Nc1ccc(Br)cc1F,-0.716,
CN(C(=O)CCNC(=O)Cn1ccc2ccccc2c1=O)c1ccc(Br)cc1,3.44,
O=C(CCNS(=O)(=O)c1ccccc1C(F)(F)F)Nc1ccncc1,4.83,
O=C(COC(=O)CCc1ccc(S(=O)(=O)N2CCOCC2)cc1)Nc1cccc(Cl)c1,5.37,
CCN(CC)S(=O)(=O)c1ccc(N2CCOCC2)c(NC(=O)C2COc3ccccc3O2)c1 (configuration not stated),,16.4 µM (active)
CCC1SC(CC)C(=O)N(CC(=O)NC2CCCCC2)C1=O (configuration not stated),-13.1,
COc1cccc(Nc2ncccc2C(=O)O)c1,-1.91,
CCCNC(=O)C1(C)CCN(Cc2ccc(Cl)c(Cl)c2)C1 (configuration not stated),,20.6 µM (active)
Cc1cccc(S(=O)(=O)N(C)C[C@H]2OCc3cnnn3CCCC(=O)N([C@@H](C)CO)C[C@H]2C)c1,-6.15,

# Source: PubChem BioAssay AID686978 (National Center for Advancing Translational Sciences (NCATS), 2013)
